Results as given in PubChem BioAssay AID1159580 (chemical genetic matrix, 2015).
The whole screen tested about 5,500 compounds, of which about 2,000 (36%) were called active. Roughly 18% stayed inconclusive and do not appear here. Rule as the data show it: active = normalized growth mostly below about 0.91 (no sharp cut-off); inconclusive = no clear call, values can overlap the other calls; inactive = mostly above about 0.92. This is one part of the list.

Assay: chemical genetic growth profiling, strain panel (AID 1159580);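 also: tested at 20 µM; growth read once vehicle control cultures reached saturation at 30 °C; 1 = growth at the plate median or of vehicle wells; lower values mean less growth of the strain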
Conditions: growth OD

Measured: normalized growth

COc1c(OC)c2occc2c2oc(=O)ccc12
inactive: S. cerevisiae deletion strains, locus YJR066W, strain TOR1, active compounds read low 0.929 | S. cerevisiae deletion strains, locus YKL009W, strain mrt4, active compounds read low 0.957 | S. cerevisiae deletion strains, locus YKL068W, active compounds read low 0.978 | S. cerevisiae deletion strains, locus YKL085W, strain MDH1 (second series), active compounds read low 0.97 | S. cerevisiae deletion strains, locus YKL085W, strain MDH1, active compounds read low 0.97 | S. cerevisiae deletion strains, locus YKL160W, strain elf1, active compounds read low 0.942 | S. cerevisiae deletion strains, locus YKL190W, strain CNB1, active compounds read low 0.965 | S. cerevisiae deletion strains, locus YKR026C, strain gcn3, active compounds read low 0.967 | S. cerevisiae deletion strains, locus YKR091W, strain srl3, active compounds read low 0.985 | S. cerevisiae deletion strains, locus YLL001W, strain dnm1, active compounds read low 0.993 | S. cerevisiae deletion strains, locus YLL026W, active compounds read low 0.991 | S. cerevisiae deletion strains, locus YLL041C, strain sdh2, active compounds read low 0.975 | S. cerevisiae deletion strains, locus YLR027C, strain aat2, active compounds read low 0.964 | S. cerevisiae deletion strains, locus YLR039C, strain RIC1, active compounds read low 0.68 | S. cerevisiae deletion strains, locus YLR058C, strain SHM2, active compounds read low 0.96 | S. cerevisiae deletion strains, locus YLR102C, strain apc9, active compounds read low 0.983 | S. cerevisiae deletion strains, locus YLR113W, strain HOG1, active compounds read low 0.958 | S. cerevisiae deletion strains, locus YLR221C, strain rsa3, active compounds read low 0.952 | S. cerevisiae deletion strains, locus YLR258W, strain gsy2, active compounds read low 0.988 | S. cerevisiae deletion strains, locus YLR262C, strain YPT6 (second series), active compounds read low 0.939 | S. cerevisiae deletion strains, locus YLR262C, strain YPT6, active compounds read low 0.79 | S. cerevisiae deletion strains, locus YLR268W, strain sec22, active compounds read low 0.927 | S. cerevisiae deletion strains, locus YLR320W, strain mms22, active compounds read low 0.895 | S. cerevisiae deletion strains, locus YLR330W, strain CHS5, active compounds read low 0.939 | S. cerevisiae deletion strains, locus YLR342W, strain FKS1 (second series), active compounds read low 0.95 | S. cerevisiae deletion strains, locus YLR342W, strain FKS1, active compounds read low 0.992 | S. cerevisiae deletion strains, locus YLR357W, strain rsc2, active compounds read low 1.01 | S. cerevisiae deletion strains, locus YLR370C, strain arc18, active compounds read low 0.982 | S. cerevisiae deletion strains, locus YLR384C, strain iki3, active compounds read low 0.991 | S. cerevisiae deletion strains, locus YML016C, strain PPZ1, active compounds read low 0.936 | S. cerevisiae deletion strains, locus YML032C, strain rad52, active compounds read low 0.915 | S. cerevisiae deletion strains, locus YML120C, strain ndi1, active compounds read low 0.948 | S. cerevisiae deletion strains, locus YML124C, strain tub3, active compounds read low 0.968 | S. cerevisiae deletion strains, locus YMR058W, strain fet3, active compounds read low 0.971 | S. cerevisiae deletion strains, locus YMR078C, strain ctf18, active compounds read low 0.955 | S. cerevisiae deletion strains, locus YMR125W, strain sto1, active compounds read low 1.01 | S. cerevisiae deletion strains, locus YMR129W, active compounds read low 0.986 | S. cerevisiae deletion strains, locus YMR205C, strain PFK2, active compounds read low 0.987 | S. cerevisiae deletion strains, locus YMR223W, strain ubp8, active compounds read low 0.933 | S. cerevisiae deletion strains, locus YMR231W, strain pep5, active compounds read low 0.987 | S. cerevisiae deletion strains, locus YMR263W, strain SAP30, active compounds read low 0.916 | S. cerevisiae deletion strains, locus YMR307W, strain GAS1, active compounds read low 0.816 | S. cerevisiae deletion strains, locus YNL067W, strain RPL9B, active compounds read low 0.941 | S. cerevisiae deletion strains, locus YNL071W, strain lat1, active compounds read low 0.929 | S. cerevisiae deletion strains, locus YNL183C, strain NPR1, active compounds read low 0.921 | S. cerevisiae deletion strains, locus YNL209W, strain ssb2, active compounds read low 0.976 | S. cerevisiae deletion strains, locus YNL233W, strain BNI4, active compounds read low 0.872 | S. cerevisiae deletion strains, locus YNL248C, strain rpa49, active compounds read low 0.906 | S. cerevisiae deletion strains, locus YNL250W, strain rad50, active compounds read low 0.989 | S. cerevisiae deletion strains, locus YNL271C, strain bni1, active compounds read low 0.965 | S. cerevisiae deletion strains, locus YNL298W, strain CLA4, active compounds read low 0.95 | S. cerevisiae deletion strains, locus YNL322C, strain KRE1 (second series), active compounds read low 0.986 | S. cerevisiae deletion strains, locus YNL322C, strain KRE1, active compounds read low 0.973 | S. cerevisiae deletion strains, locus YNR049C, strain mso1, active compounds read low 0.985 | S. cerevisiae deletion strains, locus YNR052C, strain pop2, active compounds read low 0.948 | S. cerevisiae deletion strains, locus YOL012C, strain htz1 0.5 | S. cerevisiae deletion strains, locus YOL147C, strain pex11, active compounds read low 0.958 | S. cerevisiae deletion strains, locus YOR001W, strain rrp6, active compounds read low 0.936 | S. cerevisiae deletion strains, locus YOR061W, strain CKA2, active compounds read low 0.962 | S. cerevisiae deletion strains, locus YOR069W, strain VPS5, active compounds read low 0.968 | S. cerevisiae deletion strains, locus YOR070C, strain gyp1, active compounds read low 0.977 | S. cerevisiae deletion strains, locus YOR080W, strain dia2, active compounds read low 0.98 | S. cerevisiae deletion strains, locus YOR083W, strain WHI5, active compounds read low 0.908 | S. cerevisiae deletion strains, locus YOR106W, strain vam3, active compounds read low 0.946 | S. cerevisiae deletion strains, locus YOR136W, strain idh2, active compounds read low 0.995 | S. cerevisiae deletion strains, locus YOR144C, strain elg1, active compounds read low 0.954 | S. cerevisiae deletion strains, locus YOR231W, strain MKK1, active compounds read low 0.956 | S. cerevisiae deletion strains, locus YOR265W, strain rbl2, active compounds read low 0.985 | S. cerevisiae deletion strains, locus YOR270C, strain vph1, active compounds read low 0.857 | S. cerevisiae deletion strains, locus YOR290C, strain snf2, active compounds read low 0.944 | S. cerevisiae deletion strains, locus YOR316C, strain cot1, active compounds read low 0.985 | S. cerevisiae deletion strains, locus YPL051W, strain arl3, active compounds read low 0.933 | S. cerevisiae deletion strains, locus YPL055C, strain LGE1, active compounds read low 0.87 | S. cerevisiae deletion strains, locus YPL078C, strain atp4, active compounds read low 0.932 | S. cerevisiae deletion strains, locus YPL106C, strain sse1, active compounds read low 0.94 | S. cerevisiae deletion strains, locus YPL240C, strain hsp82, active compounds read low 0.958 | S. cerevisiae deletion strains, locus YPL241C, strain CIN2, active compounds read low 0.941 | S. cerevisiae deletion strains, locus YPL256C, strain CLN2, active compounds read low 0.973 | S. cerevisiae deletion strains, locus YPR119W, strain clb2, active compounds read low 0.98 | S. cerevisiae deletion strains, locus YPR141C, strain kar3, active compounds read low 0.985 | S. cerevisiae deletion strains, locus YPR163C, strain tif3, active compounds read low 0.917 | S. cerevisiae deletion strains, locus YPR167C, strain met16, active compounds read low 0.96 | S. cerevisiae deletion strains, strain wtn01, active compounds read low 0.957 | S. cerevisiae strains, strain wild type, active compounds read low 0.967
active: S. cerevisiae deletion strains, locus YKR001C, strain vps1, active compounds read low 0.644 | S. cerevisiae deletion strains, locus YLR371W, strain rom2, active compounds read low 0.816 | S. cerevisiae deletion strains, locus YLR418C, strain cdc73, active compounds read low 0.754 | S. cerevisiae deletion strains, locus YNL307C, strain MCK1, active compounds read low 0.859 | S. cerevisiae deletion strains, locus YOR184W, strain ser1, active compounds read low 0.859
